16 molecules from PubChem BioAssay (NCI) can be followed below.

What all share (test): NCI-60 one-dose screen, 48 h (100 = growth as untreated, 0 = no growth, -100 = all killed)
Conditions in all cases: 10 µM unless noted

For test [1], the system named is T-47D breast.
In test [2] the test system is BT-549 breast.
For test [3], the system named is MDA-MB-435 melanoma.
Test [4] has as its system SW-620 colon.
Test [5] has as its system MCF7 breast.
The subject of test [6] is HCT-116 colon.
For test [7], the system named is HCC-2998 colon.
For test [8], the system named is KM12 colon.

This is part of a sample that, as a whole, favours compounds with a hit. Of some 83,000 tested, about 20% had one in any assay.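 The endpoint reported here, percent growth, reads 100 for growth as untreated, 0 for no net growth and -100 for all cells dead.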 Unmarked numbers belong to inactive results. Active and inactive are the calls of the source. Rule for the calls: active = growth percent below 10; inactive = the rest.

As to `Oc1c(C(Nc2ccccc2Br)c2ccccc2)ccc2cccnc12` (stereo not drawn), the growth in test [1] was 29.9%; in test [2] it was 28.3%; in test [3], 35.7%; in test [4] it was 33.7%; in test [5], 21%; in test [6], 20%. The growth in test [7] was 30.1%; in test [8] it was 32.3%.
For `CCOC(=O)c1cc(N)nc2ccccc12`, the growth in test [1] was 93.7%; in test [2], 105%; in test [3], 108%; in test [4], 91.8%; in test [5] it was 107%; in test [6], 102%. Further, the growth in test [7] was 111%; in test [8] it was 98.4%.
On to `O=[N+]([O-])c1ccc(N=Nc2c(NNc3ccc([N+](=O)[O-])cn3)cc(S(=O)(=O)O)c3ccccc23)nc1`, for which the growth in test [1] was 90.9%; in test [2], 81.7%; in test [3], 90%; in test [4], 83.1%; in test [5], 85.9%; in test [6], 69.6%. In addition, the growth in test [7] is 87.1%; in test [8] it was 87.6%.
Turning to `COc1ccccc1/C=N\Nc1ccc([N+](=O)[O-])cn1`, the growth is 94.8% in test [1]; 101% in test [2]; 104% in test [3]; 124% in test [4]; 96.2% in test [5]; 96.5% in test [6]. For the same molecule, the growth in test [7] was 100%; in test [8], 106%.
Take `CCN(CC)c1ccc2c(cc1=O)[C@@H](NC(C)=O)CCc1cc(OC)c(OC)c(OC)c1-2`: the growth in test [1] was 82.2%; in test [2], 1.73% (active); in test [3], -43.9% (active); in test [4], 23.3%; in test [5] it was 14.9%; in test [6] it was 3.75% (active). Also, the growth in test [7] was 22.9%; in test [8], 5.97% (active).
Turning to `COc1ccc(-c2cc(-c3ccc(OC)cc3)c3sc(=O)[nH]c3n2)cc1`, the growth in test [1] is 78.6%; in test [2], 92.9%; in test [3], 107%; in test [4], 95.9%; in test [5], 87.4%; in test [6] it was 96.8%. Moreover, the growth in test [7] is 98.7%; in test [8], 93.9%.
Consider `COC1(OC)C2(Cl)CCC1(Cl)C(Cl)=C2Cl`, for which the growth in test [1] was 98.3%; in test [2], 117%; in test [3], 99.9%; in test [4] it was 120%; in test [5] it was 98%; in test [6] it was 105%. The growth in test [7] is 103%; in test [8], 106%.
On to `Cn1c(-c2ccccc2)cc(=O)n1-c1ccccc1`, for which the growth in test [1] was 102%; in test [2], 110%; in test [3] it was 98.4%; in test [4] it was 117%; in test [5], 93.6%; in test [6], 100%. In addition, the growth in test [7] is 100%; in test [8], 103%.
For `CCc1onc(-c2ccc(OC)cc2)c1-c1ccccc1OCCN(CC)CC`, the growth in test [1] is 91.7%; in test [2], 81.1%; in test [3] it was 90.5%; in test [4] it was 94.7%; in test [5], 95.6%; in test [6], 70.9%. Also, the values for the growth in test [7] and in test [8] were 80.8% and 93.1%, respectively.
As to `Cc1ccc2c(C)c3c(ccc4ccccc43)c[n+]2c1`, the growth was -8.02% (active) in test [1]; 37% in test [2]; 83.2% in test [3]; 83.1% in test [4]; 35.7% in test [5]; 81.7% in test [6]. Also, the growth in test [7] was 72.6%; in test [8], 28.6%.
With `CN(C)c1nc(-c2ccco2)n2nc(-c3ccc(Cl)cc3)cc2n1`, the growth in test [1] was 47.9%; in test [2], 86.7%; in test [3], 89.6%; in test [4] it was 62.7%; in test [5], 68.2%; in test [6], 43.4%. Moreover, the growth in test [7] is 86%; in test [8] it was 84.4%.
Take `O=C1/C=C/[C@@H](O)[C@@H]2C[C@@H](O)C[C@H]2/C=C/CCC[C@H]([C@@H](O)CO)O1`: the growth in test [1] was 81.8%; in test [2], 75.8%; in test [3], 83%; in test [4] it was 104%; in test [5], 45.1%; in test [6] it was 93.8%. For the same molecule, the results for the growth in test [7] and in test [8] were 84.6% and 63.5%, respectively.
With `O=C1Nc2ccc(Cl)cc2/C1=C\c1c(-c2ccc(F)cc2)nc2ccccn12`, the growth in test [1] is 9.64% (active); in test [2], 15.7%; in test [3], -34.5% (active); in test [4], 8.89% (active); in test [5], -9.38% (active); in test [6], -78.7% (active). Further, the growth in test [7] was 44.7%; in test [8], -32.1% (active).
On to `N=c1nc(N2CCCCC2)cc(N)n1O`, for which the growth is 100% in test [1]; 106% in test [2]; 107% in test [3]; 109% in test [4]; 84.2% in test [5]; 106% in test [6]. The growth in test [7] was 105%; in test [8] it was 107%.
On to `COc1cc(/C=C\c2cc(/C=C\c3ccc(O)c(OC)c3)n(C(=O)Nc3ccc(C(F)(F)F)cc3)n2)ccc1O`, for which the growth in test [1] is 47.4%; in test [2] it was 19%; in test [3], 27.8%; in test [4] it was 18%; in test [5] it was 22.9%; in test [6], -53.7% (active). In addition, the growth in test [7] is 103%; in test [8], 41.4%.
For `CCN(CC)CCNC(=O)n1cc(-c2ccncc2)c(-c2cc(Cl)cc(OC)c2)n1`, the growth is 87.3% in test [1]; 95.6% in test [2]; 83.5% in test [3]; 100% in test [4]; 87.7% in test [5]; 85.5% in test [6]. In addition, the growth in test [7] is 113%; in test [8], 98.3%.
